# Measured values as given in article PMC12136788.
# In all, about 24,000 sequences were measured (“enrichment r”: median about 0.99, highest 2% from about 3.7 on). These entries were drawn from the full list.
# T1: UNK ZnF1-3 (human, UniProt Q9C0B0 31-174)
# T1 sequence: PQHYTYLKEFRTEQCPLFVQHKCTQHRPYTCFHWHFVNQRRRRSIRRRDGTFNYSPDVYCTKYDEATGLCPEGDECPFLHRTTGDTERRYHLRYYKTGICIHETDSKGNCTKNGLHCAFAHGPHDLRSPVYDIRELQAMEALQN
# B1: chr17:73774127:73774128:-_ENSG00000132475_ENST00000254810|hu_mus|motif|central (ssRNA)
# RNA: GGGAGUUCUACAGUCCGACGAUCUGACAAGACUCCCCACCACUUGUGAAUGUAAAACAUUUAAUUUAAAAAUGUUGAACACGGCAAUAUAUAAAAUAGCUAUUAUAAAUGCACAUAGUGUAUUCUAUAGCUGCCAGGUUUACUCAACAGAGGAUUGAGCAUCA
# B2: chr9:95013113:95013114:-_ENSG00000196305_ENST00000443024|hu_hu|hu_hu_hu_mus_False|68_108 (ssRNA)
# RNA: GGGAGUUCUACAGUCCGACGAUCCUCAGUGAGAAAAGGCGUGUAAGGGGCCAUCAGUCUGCACAGAGAAAGCAGAACACUGAACAGUGUCUCCAGAGCCAUGACACAGUCUUCCACCCCACUCUCACCCUUUAACCUCCUCCUCAACAGAGGAUUGAGCAUCA
# B3: chr8:41367971:41367972:+_ENSG00000147533_ENST00000520817|hu_hu|motif|central (ssRNA)
# RNA: GGGAGUUCUACAGUCCGACGAUCAAUAUACAGUAUUAUUCCUAUCAAAUUUUUUUCUCAUAAGUUAUAUUUAUAACAAAACGGUAAUUAAAAUAUUUUUUAUACCUGCUUAUUCCAUAUCCAGGGACACAGCGGGAACAUUUACAACAGAGGAUUGAGCAUCA
# B4: chr4:4237396:4237397:-_ENSG00000132406_ENST00000382753|hu_hu|motif|central (ssRNA)
# RNA: GGGAGUUCUACAGUCCGACGAUCUAAAACUUCACAUUAGGAAAUGCUAAAAACCCAGUAAUGUACAUAAUGAUAAAAUCGGAAGUGAUGAGAAAACAUAAAAUAUUUUCAUUUGGUCCUGUCACCUAACAAAACUAUCAUAAACAACAGAGGAUUGAGCAUCA
# B5: chr18:77696836:77696837:-_ENSMUSG00000025427_ENSMUST00000026494|mus_hu|FALSE|FALSE (ssRNA)
# RNA: GGGAGUUCUACAGUCCGACGAUCCCUCAGAGGAUACCGGCUGGGUGGGCUGAGGUUGUGGGAGGAGCGAGGGAGGAGGAAAGGCAGGUUCAUGAUGGAGAGGCAGGGUUGUGGUGGGGGCGGGGGGGUGCCAAGUGUAGCAAGCAACAGAGGAUUGAGCAUCA
# B6: chr8:35901500:35901501:-_ENSMUSG00000031529_ENSMUST00000033929|mus_mus|FALSE|FALSE (ssRNA)
# RNA: GGGAGUUCUACAGUCCGACGAUCUAUAUAACAUGAUCUGUCUUUGUGUGUGGGACAGCCUGUUCCUCCUCCAAUUCCAUAAACAUACUGAUUGCUUUUUGAGGAGUUUUCAGCAAAGUAAAUUCCAGCUCCAAACAUCCCUCCCAACAGAGGAUUGAGCAUCA
# B7: chr2:9728443:9728444:-_ENSG00000134308_ENST00000238081|hu_mus|motif|central (ssRNA)
# RNA: GGGAGUUCUACAGUCCGACGAUCCUGCAUCUCCUUCUUGCUUAUAUCAAACGCCUCUUGGUAGGCUCCUUGGGAAUUUUCGGUUGUUUGUUUUCGAUCAUCGCCACAAGCUACUUCAGCAAGAUACCGGAAAUAAUCUCCCUUCAACAGAGGAUUGAGCAUCA
# B8: 30602309_30602429_1961_3pUTR_ENSG00000107951_ENST00000263063|human|control|control (ssRNA)
# RNA: GGGAGUUCUACAGUCCGACGAUCCGCCACACUCCACAGCUGAUGUUUUAAUAAAGUGCCACUGAGUAUCAGACUGAUCAAACUGAAAACAUCCCAGAACUUCAGACCAGGUUAAGGGGGCCAAUGAGAAGAUCAUGAAAAGUGCAACAGAGGAUUGAGCAUCA
# B9: chr4:42003652:42003653:+_ENSG00000014824_ENST00000513699|hu_hu|motif|central (ssRNA)
# RNA: GGGAGUUCUACAGUCCGACGAUCGGUACCAAUAUAUGGAUGACUACAGGGAACCAUGUUUGAAAAGCUUCCAAAUGUCACGGAAUUCUGCCACUCCUGGCGGUCGCUGGGAUUACAGGCCGCCGCCCUGCAUCGCAGACGGAGCAACAGAGGAUUGAGCAUCA
# B10: 22790091_22790211_509_ncRNA_ENSMUSG00000026784_ENSMUST00000139472|mouse|control|control (ssRNA)
# RNA: GGGAGUUCUACAGUCCGACGAUCAUGACUGGAGUUUGAUGAAGAAAGAACUGACUACUCAGACACCUGUCUCCCCACCGUGUGUGACACACACUAUAAGUCCCUCAGUAAUGAUGACAAUGUCUUGUAUCCUCUUCAUUUUUACAACAGAGGAUUGAGCAUCA
# B11: chr2:202488911:202488912:-_ENSG00000155755_ENST00000286196|hu_mus|hu_hu_hu_mus_False|88_98 (ssRNA)
# RNA: GGGAGUUCUACAGUCCGACGAUCAUUGAAACAUUUUCAUAAUAUUGAGAGAUGUUUUCAGCAUUAUGUAACAAAAGCUCAAUUGUAAAUACAUGUAUCUUAUAAAAAUACACUUAAAAACACGAGUGGGGAGCGCAGGCGCCACAACAGAGGAUUGAGCAUCA
# B12: chr16:94690476:94690477:+_ENSMUSG00000040785_ENSMUST00000117648|mus_mus|motif|central (ssRNA)
# RNA: GGGAGUUCUACAGUCCGACGAUCAGAAAUGUAAUGUAUUCAAGGUUCACAUGUCUGUAUUUGCCACUGCCUACAGGUCACGGAAAAUACCUAGUUUUUGAAUAGUUUCUAAUACAGUUAGCUUGUUUUCAGGCCACAUUACAACAACAGAGGAUUGAGCAUCA
# B13: chr13:90237973:90237974:+_ENSMUSG00000012422_ENSMUST00000161568|mus_hu|FALSE|FALSE (ssRNA)
# RNA: GGGAGUUCUACAGUCCGACGAUCAAGCACAGGUACAUAUAAGCAGCAAGAUUACAGUCAAUAGACUCUGAAAAUUGAAAAUGGCAGACAUAGCGAGGCCGGCGAUGCCGCAGCCACAUCACCCUUCCGGGGCUCAGGCGGAAGCAACAGAGGAUUGAGCAUCA
# B14: chr1:163112212:163112213:-_ENSG00000143248_ENST00000313961|hu_hu|hu_hu_hu_mus_False|1_58 (ssRNA)
# RNA: GGGAGUUCUACAGUCCGACGAUCUUUUAUUAUCAGUAAGAGUGAGUUACAUACUAGGCAAAGUAUUGGAUACAAUAUUCUAAAGAUAAACACUAUUGGUCCAGAAUUUAAAACUUUAUGAGCGAAGUGCUGGCACAGGAUUUACAACAGAGGAUUGAGCAUCA
# Target: T1, UNK ZnF1-3
# Experiment: nsRBNS (natural sequence RNA bind-n-seq); RBNS binding buffer (assumed for nsRBNS): 25 mM Tris pH 7.5, 150 mM KCl, 3 mM MgCl2, 0.01% Triton X-100, 500 ug/ml BSA, 20 U/ml SUPERase-In, 4 C; UNK is unkempt and MSI1 is Musashi-1; names of the RNAs are library labels; protein concentration not given here; high values mean tight binding
row,Binder,binding signal
1,B1,1.13 enrichment R
2,B2,1.61 enrichment R
3,B3,1.27 enrichment R
4,B4,1.05 enrichment R
5,B5,3.07 enrichment R
6,B6,1.03 enrichment R
7,B7,0.873 enrichment R
8,B8,2.32 enrichment R
9,B9,1.6 enrichment R
10,B10,0.985 enrichment R
11,B11,0.63 enrichment R
12,B12,0.656 enrichment R
13,B13,1.37 enrichment R
14,B14,1.29 enrichment R
